Records with an inconclusive call do not appear. The source made the active and inactive calls. Rule for the calls, unless noted: active = hit-call score of the fitted dose curve at least 0.9, where 1 is the maximum; inactive = score below 0.9.
Assays:
[1] = ACEA_ER_80hr: ACEA Biosciences xCELLigence Real-Time Cell Analysis on Estrogen Receptor Agonism for Proliferation (AID 2282667; active = hit-call score of the fitted dose curve at least 0.9, where 1 is the maximum); settings: T47D proliferation, impedance (xCELLigence), 80 h
In short: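 Impedance readout (RT-CES) of T47D proliferation at 80 h post-dose; gain of signal vs DMSO baseline. Compounds: 8 conc, 1:4 serial, top 100 uM final, ≤0.5% DMSO; biological duplicate.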

[2] = ATG_CRE_CIS: Attagene CIS-FACTORIAL HepG2 Assay for human cAMP Responsive Element (CRE) binding protein 3 (AID 2282926); settings: HepG2 CRE cis-reporter, Attagene multiplexed mRNA; actives raise or lower the signal
In short: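 Readout: fluorescently labelled reporter transcripts resolved by capillary electrophoresis after RT-PCR, taken 24 h post-dosing in transfected HepG2. Endogenous transcription factor activity drives each cis-element reporter; gain or loss of signal fitted relative to DMSO control.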

[3] = target: CCAAT/enhancer-binding protein beta (Homo sapiens) (UniProt P17676); experiment: ATG_C_EBP_CIS: Attagene CIS-FACTORIAL HepG2 Assay for human CCAAT/Enhancer Binding Protein (C/EBP) beta (AID 2282927); settings: HepG2 Attagene cis-factorial transcription factor reporter; actives raise or lower the signal
Chain of CCAAT/enhancer-binding protein beta (Homo sapiens) (P17676 whole entry, looked up): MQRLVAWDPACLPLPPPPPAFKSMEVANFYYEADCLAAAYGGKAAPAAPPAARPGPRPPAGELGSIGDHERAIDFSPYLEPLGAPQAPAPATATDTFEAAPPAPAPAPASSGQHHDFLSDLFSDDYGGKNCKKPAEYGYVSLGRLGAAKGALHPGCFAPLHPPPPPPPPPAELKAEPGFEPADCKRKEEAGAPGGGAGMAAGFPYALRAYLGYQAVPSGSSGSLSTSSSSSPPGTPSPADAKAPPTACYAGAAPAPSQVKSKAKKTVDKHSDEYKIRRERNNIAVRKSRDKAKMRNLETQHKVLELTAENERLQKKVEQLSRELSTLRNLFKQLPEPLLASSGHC
In short: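 Changes in reporter mRNA, rather than exogenous chimeric receptor activity, reflect native C/EBP signalling in transfected HepG2 cells dosed for 24 h; transcripts are detected by RT-PCR and capillary electrophoresis.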

[4] = ATG_CMV_CIS: Attagene CIS-FACTORIAL HepG2 Assay for human CMV (Internal Marker) (AID 2282928); settings: HepG2 CMV promoter reporter, transcription factor profiling; actives raise or lower the signal;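 note: endpoint acts as a background internal control marker rather than a target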
In short: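 24 h chemical treatment, HepG2 with transient multi-reporter transfection; RNA → oligo(dT) RT → PCR → 6-FAM extension → HpaI digest → CE fluorescence. Bidirectional fit, DMSO negative control.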

[5] = ATG_DR4_LXR_CIS: Attagene CIS-FACTORIAL HepG2 Assay for human Liver X Receptor (LXR), DR4 submotif (AID 2282929); settings: HepG2 Attagene DR4 cis-reporter, mRNA transcription; actives raise or lower the signal
In short: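 Fluorescence intensity of labelled reporter cDNA fragments, separated by capillary electrophoresis, gives the signal. HepG2 cells bearing cis-regulated reporter constructs were treated 24 h; activity fitted bidirectionally relative to DMSO negative control.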

[6] = target: Aryl hydrocarbon receptor (Homo sapiens) (UniProt P35869); experiment: ATG_Ahr_CIS: Attagene CIS-FACTORIAL HepG2 Assay for human Aryl Hydrocarbon Receptor (Ahr) (AID 2282930); settings: HepG2 AhR cis-factorial reporter transcription; actives raise or lower the signal
Chain of Aryl hydrocarbon receptor (Homo sapiens) (P35869 whole entry, looked up): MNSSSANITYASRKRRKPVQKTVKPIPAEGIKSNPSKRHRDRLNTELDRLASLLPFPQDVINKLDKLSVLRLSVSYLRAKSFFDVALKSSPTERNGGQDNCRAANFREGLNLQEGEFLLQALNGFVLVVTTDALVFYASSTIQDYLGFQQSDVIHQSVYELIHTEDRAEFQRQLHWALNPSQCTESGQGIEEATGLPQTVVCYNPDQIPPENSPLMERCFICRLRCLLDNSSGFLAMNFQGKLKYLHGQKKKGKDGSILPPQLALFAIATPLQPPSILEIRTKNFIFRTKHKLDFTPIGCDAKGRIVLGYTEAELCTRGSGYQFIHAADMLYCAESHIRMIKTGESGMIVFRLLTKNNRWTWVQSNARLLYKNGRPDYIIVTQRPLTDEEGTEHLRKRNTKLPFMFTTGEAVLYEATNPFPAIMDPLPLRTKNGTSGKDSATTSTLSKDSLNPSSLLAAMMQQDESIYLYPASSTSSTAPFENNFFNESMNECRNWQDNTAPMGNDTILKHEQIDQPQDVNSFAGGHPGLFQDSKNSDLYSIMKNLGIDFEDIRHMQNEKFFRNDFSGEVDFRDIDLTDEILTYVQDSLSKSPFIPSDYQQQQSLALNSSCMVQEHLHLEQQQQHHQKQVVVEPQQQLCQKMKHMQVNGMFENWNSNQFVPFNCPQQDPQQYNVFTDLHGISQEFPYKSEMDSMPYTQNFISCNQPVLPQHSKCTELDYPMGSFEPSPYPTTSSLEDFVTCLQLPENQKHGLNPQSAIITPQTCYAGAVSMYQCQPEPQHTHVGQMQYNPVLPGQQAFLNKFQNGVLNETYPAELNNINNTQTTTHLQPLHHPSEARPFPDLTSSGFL
In short: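 HepG2, transient MRTU (cis) transfection, 24 h exposure. RNA → cDNA → PCR → 6-FAM primer extension → HpaI 2 h 37 C → CE. Fit: bidirectional, DMSO baseline.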

[7] = ATG_AP_1_CIS: Attagene CIS-FACTORIAL HepG2 Assay for human Activator Protein 1 (AP-1) (AID 2282931); settings: HepG2 Attagene cis-factorial AP-1 reporter mRNA; actives raise or lower the signal
In short: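 Multiplexed HepG2 reporter assay, 24 h dosing. mRNA induction detected by RT-PCR plus capillary electrophoresis. Activity fitted in both directions against DMSO.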

[8] = ATG_AP_2_CIS: Attagene CIS-FACTORIAL HepG2 Assay for human Activator Protein 2 (AP-2) (AID 2282932); settings: HepG2 AP-2 cis-reporter, Attagene transcription factor profiling; actives raise or lower the signal
In short: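 Transiently transfected HepG2 cells are exposed to chemical for 24 h. Reporter transcripts are then measured as fluorescence following RT-PCR and capillary separation, and gain- or loss-of-signal is fitted relative to DMSO.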

[9] = ATG_BRE_CIS: Attagene CIS-FACTORIAL HepG2 Assay for human Bone Morphogenetic Protein (BMP) Response Element (BRE) (AID 2282933); settings: HepG2 BMP response element reporter, Attagene transcription factor profiling; actives raise or lower the signal
In short: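 After a 24 h chemical treatment, transiently transfected HepG2 cells were lysed for RNA; reporter transcripts were quantified by fluorescent RT-PCR and capillary electrophoresis, normalised to DMSO.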

[10] = target: Retinoic acid receptor alpha (Homo sapiens) (UniProt P10276); experiment: ATG_DR5_RAR_CIS: Attagene CIS-FACTORIAL HepG2 Assay for human Retinoic Acid Receptor Alpha (RARE), DR5 submotif (AID 2282934); settings: HepG2 Attagene cis-factorial RARE DR5 reporter, mRNA; actives raise or lower the signal;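 for AC50: reporter responds to endogenous RAR alpha beta and gamma in HepG2 not RARA alone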
Chain of Retinoic acid receptor alpha (Homo sapiens) (P10276 whole entry, looked up): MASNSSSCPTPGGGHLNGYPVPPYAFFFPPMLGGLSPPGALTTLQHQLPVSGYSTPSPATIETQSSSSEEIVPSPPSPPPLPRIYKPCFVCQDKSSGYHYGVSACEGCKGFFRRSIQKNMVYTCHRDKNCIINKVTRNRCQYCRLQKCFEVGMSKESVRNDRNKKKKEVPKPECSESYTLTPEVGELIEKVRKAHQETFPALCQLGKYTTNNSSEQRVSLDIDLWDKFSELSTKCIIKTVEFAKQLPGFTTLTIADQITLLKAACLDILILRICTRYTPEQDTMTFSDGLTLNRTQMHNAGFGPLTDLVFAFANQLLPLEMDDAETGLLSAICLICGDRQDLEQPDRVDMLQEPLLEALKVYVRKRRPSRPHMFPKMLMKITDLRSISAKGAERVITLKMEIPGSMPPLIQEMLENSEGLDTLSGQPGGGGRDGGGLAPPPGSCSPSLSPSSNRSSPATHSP
In short: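 HepG2, transient cis-reporter transfection, 24 h exposure. mRNA readout: RT-PCR, FAM label, HpaI cut, capillary electrophoresis. DMSO baseline, gain/loss fitting.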

[11] = target: Transcription factor E2F1 (Homo sapiens) (UniProt Q01094); experiment: ATG_E2F_CIS: Attagene CIS-FACTORIAL HepG2 Assay for human E2F Transcription Factor 1 (AID 2282935); settings: HepG2 Attagene cis-reporter, E2F reporter RNA transcripts; actives raise or lower the signal
Chain of Transcription factor E2F1 (Homo sapiens) (Q01094 whole entry, looked up): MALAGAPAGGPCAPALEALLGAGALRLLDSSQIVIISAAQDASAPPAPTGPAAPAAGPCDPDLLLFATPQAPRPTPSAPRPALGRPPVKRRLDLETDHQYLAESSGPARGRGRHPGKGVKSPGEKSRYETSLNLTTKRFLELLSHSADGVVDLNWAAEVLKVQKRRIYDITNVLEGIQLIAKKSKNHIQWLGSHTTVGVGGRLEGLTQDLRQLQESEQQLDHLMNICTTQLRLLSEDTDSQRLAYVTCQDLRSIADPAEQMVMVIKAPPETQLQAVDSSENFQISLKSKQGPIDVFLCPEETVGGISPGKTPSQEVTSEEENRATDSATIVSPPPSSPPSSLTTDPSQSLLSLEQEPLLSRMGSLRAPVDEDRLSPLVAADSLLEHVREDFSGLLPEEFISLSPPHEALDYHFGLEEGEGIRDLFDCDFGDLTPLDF
In short: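 Fluorescent RT-PCR products, digested with HpaI for 2 h at 37 C, are separated by capillary electrophoresis. Source RNA comes from transfected HepG2 cultures treated for 24 h.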

[12] = ATG_E_Box_CIS: Attagene CIS-FACTORIAL HepG2 Assay for human Enhancer Box (E-box) (AID 2282936); settings: HepG2 E-box cis-reporter transcription, actives raise or lower the signal
In short: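 Fluorescent reporter fragments separated by capillary electrophoresis gave the signal; mRNA came from HepG2 cells transfected with cis-element reporters and treated 24 h. Curves fitted bidirectionally relative to DMSO controls.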

[13] = ATG_EGR_CIS: Attagene CIS-FACTORIAL HepG2 Assay for human Early Growth Response 1 (EGR1) (AID 2282938); settings: HepG2 Attagene CIS-FACTORIAL EGR reporter mRNA; actives raise or lower the signal
In short: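 Activity is taken as induction or loss of reporter mRNA versus DMSO, fitted bidirectionally. Transcripts from cis-regulated reporter units in transiently transfected HepG2 were measured after 24 h by RT-PCR with capillary electrophoresis.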

[14] = ATG_M_19_CIS: Attagene CIS-FACTORIAL HepG2 Assay for M19 Transcription Factor (Internal Marker) (AID 2282939); settings: HepG2 Attagene CIS-FACTORIAL M19 internal marker reporter; actives raise or lower the signal
In short: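 In this multiplexed cell assay, transiently transfected HepG2 reporter units report endogenous transcription-factor activity; after 24 hours of treatment, labelled reporter cDNA fragments are quantified by capillary electrophoresis and fitted bidirectionally against DMSO.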

[15] = ATG_ERE_CIS: Attagene CIS-FACTORIAL HepG2 Assay for Estrogen Response Element (ERE) (AID 2282940); settings: HepG2 ERE cis-reporter, Attagene RNA transcript; actives raise or lower the signal
In short: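 Measuring endogenous transcription factor output, the assay doses transfected HepG2 cells for 24 hours and quantifies reporter transcripts by fluorescent RT-PCR and capillary electrophoresis, with DMSO as baseline.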

[16] = ATG_Ets_CIS: Attagene CIS-FACTORIAL HepG2 Assay for human Erythroblast Transformation Specific (ETS) (AID 2282941); settings: HepG2 ETS cis-reporter transcription, actives raise or lower the signal
In short: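 Cis-regulated reporter mRNA induction in HepG2 (transient transfection), 24 h exposure, RT-PCR plus capillary electrophoresis detection; DMSO serves as negative control and baseline.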

[17] = target: Hepatocyte nuclear factor 3-beta (Homo sapiens) (UniProt Q9Y261); experiment: ATG_FoxA2_CIS: Attagene CIS-FACTORIAL HepG2 Assay for human Forkhead box A2 (FOXA2) (AID 2282942); settings: HepG2 cis-reporter transcription factor activity, 24 h; actives raise or lower the signal
Chain of Hepatocyte nuclear factor 3-beta (Homo sapiens) (Q9Y261 whole entry, looked up): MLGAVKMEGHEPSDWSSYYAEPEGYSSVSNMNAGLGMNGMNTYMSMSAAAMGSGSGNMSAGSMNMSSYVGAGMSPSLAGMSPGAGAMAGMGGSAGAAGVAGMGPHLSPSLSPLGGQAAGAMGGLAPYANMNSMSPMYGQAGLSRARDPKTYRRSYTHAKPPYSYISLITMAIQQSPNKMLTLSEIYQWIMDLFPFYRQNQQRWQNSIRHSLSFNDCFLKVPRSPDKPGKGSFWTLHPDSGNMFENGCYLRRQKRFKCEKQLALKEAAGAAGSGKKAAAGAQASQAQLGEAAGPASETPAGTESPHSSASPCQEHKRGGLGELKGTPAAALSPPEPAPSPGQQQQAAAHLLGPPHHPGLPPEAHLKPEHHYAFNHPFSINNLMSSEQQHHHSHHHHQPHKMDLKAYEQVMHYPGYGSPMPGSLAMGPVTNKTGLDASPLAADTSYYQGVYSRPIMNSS
In short: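 Reporter transcript induction is measured by fluorescence after capillary electrophoresis of RT-PCR products from HepG2 cells exposed 24 h. Cis-regulated reporter units report endogenous factor activity; curves fitted both directions against DMSO.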

[18] = ATG_FoxO_CIS: Attagene CIS-FACTORIAL HepG2 Assay for human Forkhead box O (FoxO) (AID 2282943); settings: HepG2 Attagene cis-reporter, FoxO element, mRNA; actives raise or lower the signal
In short: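 Human hepatoma HepG2 cells carry transiently introduced reporter transcription units controlled by cis promoter elements. Chemical treatment lasted 24 h, and mRNA signal was compared with DMSO.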

[19] = ATG_GATA_CIS: Attagene CIS-FACTORIAL HepG2 Assay for human GATA Binding Protein (AID 2282944); settings: HepG2 GATA cis-element reporter, Attagene multiplex mRNA; actives raise or lower the signal
In short: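 Measures endogenous transcription factor-driven reporter mRNA in HepG2 cells transiently carrying cis-regulated constructs. 24 h dosing; RNA via oligo(dT) reverse transcription, PCR, HpaI digestion, capillary electrophoresis; fitted relative to DMSO.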

[20] = ATG_M_61_CIS: Attagene CIS-FACTORIAL HepG2 Assay for M61 Transcription Factor (Internal Marker) (AID 2282937); settings: HepG2 Attagene CIS-FACTORIAL M61 internal marker reporter; actives raise or lower the signal
In short: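 Endogenous transcription factor activity in HepG2 is read through transiently transfected cis-element reporter units. After 24 h dosing, RNA undergoes reverse transcription, PCR and primer extension with 6-FAM before capillary electrophoresis; DMSO-referenced bidirectional fit.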

Measured: AC50

CC(C)CO
inactive: [1] | [2] | [3] | [4] | [5] | [6] | [7] | [8] | [9] | [10] | [11] | [12] | [13] | [14] | [15] | [16] | [17] | [18] | [19]

CC(CC=O)CC(C)(C)C (centres undefined)
inactive: [1] | [2] | [3] | [4] | [5] | [6] | [7] | [8] | [9] | [10] | [11] | [12] | [13] | [14] | [15] | [16] | [17] | [18] | [19]

CC12CCC(CC1)C(C)(C)O2
inactive: [1] | [2] | [3] | [4] | [5] | [6] | [7] | [8] | [9] | [10] | [11] | [12] | [20] | [15] | [18] | [19]

CC(CC(C)C)=NO
inactive: [1] | [2] | [3] | [4] | [5] | [6] | [7] | [8] | [9] | [10] | [11] | [12] | [13] | [15] | [16] | [17] | [18] | [19]

N#Cc1ccc(C(c2ccc(C#N)cc2)n2cncn2)cc1
inactive: [1] | [2] | [3] | [4] | [5] | [6] | [7] | [8] | [9] | [10] | [11] | [12] | [20] | [14] | [15] | [16] | [17] | [18] | [19]

COCC(=O)O
inactive: [1] | [2] | [3] | [4] | [5] | [6] | [7] | [8] | [9] | [10] | [11] | [12] | [20] | [14] | [15] | [16] | [18]

CCOC(=O)c1ccc(C)cc1
inactive: [1] | [2] | [3] | [4] | [5] | [6] | [7] | [8] | [9] | [10] | [11] | [12] | [20] | [14] | [16] | [17] | [18] | [19]

CC(=O)OCC=C(C)C
inactive: [1] | [2] | [3] | [4] | [5] | [6] | [7] | [8] | [9] | [10] | [11] | [12] | [20] | [14] | [15] | [16] | [17] | [18] | [19]

CC(=O)OC(C)c1ccccc1 (centres undefined)
inactive: [1] | [2] | [3] | [4] | [5] | [6] | [7] | [8] | [9] | [10] | [11] | [12] | [13] | [14] | [15] | [17] | [18] | [19]

CCCCCCCCCCCC(C)=O
inactive: [1] | [2] | [3] | [6] | [9] | [11] | [12] | [20] | [14] | [17] | [19]
active: [4] 124 µM | [5] 136 µM | [7] 72.7 µM | [8] 153 µM | [10] 69.4 µM | [15] 1.3 µM | [16] 160 µM | [18] 171 µM

O=C(Cl)c1c(Cl)c(Cl)c(C(=O)Cl)c(Cl)c1Cl
inactive: [1] | [2] | [3] | [4] | [5] | [6] | [7] | [8] | [9] | [10] | [11] | [12] | [13] | [14] | [17] | [18]

C=CC(=O)NC(C)(C)C
inactive: [1] | [2] | [3] | [5] | [6] | [7] | [8] | [9] | [11] | [12] | [20] | [14] | [15] | [16] | [17] | [18]
active: [4] 48.7 µM | [10] 27.2 µM

Nc1ccc(Cl)c(N)c1
inactive: [1] | [2] | [3] | [4] | [5] | [7] | [8] | [9] | [10] | [11] | [12] | [13] | [15] | [16] | [17] | [18]
active: [6] 6.09 µM

CC1=CC(C)C(C=O)CC1 (centres undefined)
active: [6] 8.87 µM | [15] 27.2 µM
inactive: [1] | [2] | [3] | [4] | [5] | [7] | [8] | [9] | [10] | [11] | [12] | [20] | [14] | [16] | [17] | [18] | [19]

CCCCNC(=S)NCCCC
inactive: [1] | [2] | [3] | [4] | [5] | [6] | [7] | [8] | [9] | [10] | [11] | [12] | [20] | [13] | [15] | [16] | [18] | [19]

O=C(Cl)c1ccc(C(=O)Cl)cc1
inactive: [1] | [2] | [3] | [4] | [5] | [6] | [7] | [8] | [9] | [10] | [11] | [12] | [20] | [13] | [15] | [16] | [17] | [18] | [19]
